Assay results: PubChem BioAssay AID1018 (Sanford-Burnham Center for Chemical Genomics, 2008)
Screen size: about 200,000 compounds; about 15 (0.007%) were called active. The full list was thinned out, with actives kept by preference. Values without a mark were called inactive. Rule as the data show it: active = displacement above about 50%; inactive = the rest.

molecular target: E3 ubiquitin-protein ligase XIAP (Homo sapiens) (UniProt P98170); test: XIAP antagonists, biochemical, IAP family, fluorescence polarization (AID 1018); conditions: XIAP BIR domain, fluorescence polarization peptide displacement; at 20 µM; active compounds read high
Sequence (P98170 whole entry, looked up, the tested form may be a part): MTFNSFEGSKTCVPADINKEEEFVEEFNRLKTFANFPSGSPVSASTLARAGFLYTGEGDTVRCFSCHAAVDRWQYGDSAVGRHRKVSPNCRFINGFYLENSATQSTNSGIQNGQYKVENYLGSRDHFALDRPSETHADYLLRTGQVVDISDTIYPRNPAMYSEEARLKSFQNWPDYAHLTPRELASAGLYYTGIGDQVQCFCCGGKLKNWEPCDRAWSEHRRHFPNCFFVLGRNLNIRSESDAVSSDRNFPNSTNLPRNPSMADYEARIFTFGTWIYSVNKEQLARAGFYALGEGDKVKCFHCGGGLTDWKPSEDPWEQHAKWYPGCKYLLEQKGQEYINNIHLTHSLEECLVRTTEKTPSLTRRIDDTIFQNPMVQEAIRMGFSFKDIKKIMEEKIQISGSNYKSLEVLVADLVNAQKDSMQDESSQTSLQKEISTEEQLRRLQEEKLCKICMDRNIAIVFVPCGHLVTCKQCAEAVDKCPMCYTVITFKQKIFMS

With `COc1cc(C)c(Cl)c(C)c1S(=O)(=O)NC1CC(C)(C)NC(C)(C)C1` as the molecule, how does the displacement read?
The displacement was -4.7%.

`O=C(CNC(=O)c1ccc(N2C(=O)c3ccccc3C2=O)cc1)OCC(=O)c1ccc(Cl)cc1` was tested. Which displacement did it give?
The displacement was 77.6% (active).

With `CCOC(=O)c1c(-c2ccc(C)o2)csc1NC(=O)CSc1nnnn1-c1ccccc1` as the molecule, how does the displacement read?
Its displacement is -8.2%.

With `CCOC(=O)N1CCC(N2Cc3cccc(C(=O)Nc4ccc(OC)c(OC)c4)c3C2=O)CC1` as the molecule, how does the displacement read?
Its displacement is 1.9%.

Which displacement does the source give for `CCOC(=O)C1(CC2CC2)CCN(Cc2ccc(O)c(Cl)c2)CC1` here?
Its displacement is -4.8%.

How did the displacement turn out when `CCN1CCN(C(=S)Nc2cc(S(=O)(=O)N(CC)CC)ccc2C)CC1` was run?
The displacement was -2.7%.

How did the displacement turn out when `Cc1[nH]n(-c2ccc([N+](=O)[O-])cc2)c(=O)c1C=NCCN1CCN(C(=O)c2ccccc2)CC1` was run?
The displacement was -2.6%.

How did the displacement turn out when `Cc1cccc(-c2n[nH]c(=S)n2-c2ccccc2)c1[N+](=O)[O-]` was run?
The displacement was -3.7%.

With `Cc1cccc(OCC(=O)NNC(=O)c2cccs2)c1` as the molecule, how does the displacement read?
The displacement was -3.8%.

`N#Cc1nc(COc2ccccc2)oc1N1CCN(Cc2ccccc2)CC1` was tested. Which displacement did it give?
Its displacement is 0.7%.

`CCOc1cc(N2CCOCC2)c(OCC)cc1NC(=O)CSc1ncccn1` was tested. Which displacement did it give?
The displacement was -8.5%.

`Cc1cccc(S(=O)(=O)NCC2CCCO2)c1` (configuration not stated) was tested. Which displacement did it give?
Its displacement is -6.3%.

How did the displacement turn out when `CC1(C)NC(C)(C)c2nonc2/C1=N\O` was run?
Its displacement is -3.8%.

Which displacement does the source give for `CN(C)CCNC(=O)c1ccccc1` here?
The displacement was -5.4%.

Which displacement does the source give for `CN(C)S(=O)(=O)c1ccc(C(=O)Nc2ccnn2C2CCCCC2)cc1` here?
The displacement was -3.3%.

For `Cc1ccc(NC(=O)c2ccc(Cl)nc2)cc1`, which displacement is on record?
Its displacement is -3.5%.

With `c1ccc(Cn2nnc3c(NCc4ccc5c(c4)OCO5)nc(C4CC4)nc32)cc1` as the molecule, how does the displacement read?
Its displacement is -10.8%.

With `Cc1nn2cc(-c3ncc(C(F)(F)F)cc3Cl)cnc2c1Br` as the molecule, how does the displacement read?
The displacement was -5.1%.

With `COc1ccc(-c2nc(CC(=O)O)cs2)cc1OC` as the molecule, how does the displacement read?
Its displacement is -0.6%.

Which displacement does the source give for `O=[N+]([O-])c1c(NCCO)cc(N2CCC3(CC2)OCCO3)c2nonc12` here?
The displacement was -5.3%.

`CCCCOC(=O)Nc1ccc(OC)cc1S(=O)(=O)N1CCOCC1` was tested. Which displacement did it give?
The displacement was 58.7% (active).

Which displacement does the source give for `CC(C)Cn1c2c(c(O)c(C(=O)Nc3ccc(F)cc3)c1=O)CCCC2` here?
The displacement was 0.5%.

Which displacement does the source give for `CCCc1cc(=O)[nH]c(SCC(=O)N(CC)C2CCS(=O)(=O)C2)n1` (configuration not stated) here?
Its displacement is -4.4%.

For `O=C(OCCC1Oc2cccnc2NC1=O)c1ccc(F)cc1` (configuration not stated), which displacement is on record?
Its displacement is -2.6%.

For `CCN1/C(=C/c2ccc3cc(C)ccc3[n+]2C)Sc2ccc3sccc3c21`, which displacement is on record?
The displacement was 72.1% (active).

For `O=C(c1ccc2c(=O)n(C3CCCC3)c(=S)[nH]c2c1)N1CCCCCC1`, which displacement is on record?
Its displacement is 68.1% (active).

With `CCN(CC)S(=O)(=O)c1ccc(C)c(NC(=O)COC(=O)CNC(=O)c2ccc(C(C)(C)C)cc2)c1` as the molecule, how does the displacement read?
Its displacement is -10.4%.

`C#CCOCCOCCOCCNc1nc(N2CCN(C(=O)[C@H](CCCCN)n3cc([C@@H](N)C(C)CC)nn3)CC2)nc(N2CCN(C(=O)[C@H](CCCCN)n3cc([C@@H](N)CO)nn3)CC2)n1` (some centres not stated) was tested. Which displacement did it give?
The displacement was 3.3%.

For `CN1CCN(CC(O)COC(c2ccccc2)c2ccccc2)CC1` (configuration not stated), which displacement is on record?
Its displacement is -2.7%.

With `CCCOC(=O)/C(=C\C=C\c1ccco1)NC(=O)c1ccccc1` as the molecule, how does the displacement read?
The displacement was -0.1%.

How did the displacement turn out when `Cc1ccc(NC(=O)c2cccc(Cl)c2)nc1` was run?
The displacement was -1.6%.

For `CC(=O)C(C(C)=O)C1(O)C(=O)c2ccccc2C1=O`, which displacement is on record?
The displacement was -3.4%.

`CC(C)(C)n1nnnc1C(c1cccnc1)N1CCN(c2cccc(C(F)(F)F)c2)CC1` (configuration not stated) was tested. Which displacement did it give?
The displacement was -2.9%.

For `CC(C)(C)C1=C(C#N)C(c2ccncc2)C(C#N)=C(N)O1` (configuration not stated), which displacement is on record?
The displacement was -0.4%.

For `COC(=O)c1c(Cl)c2n3ccccc3c(C)c(-c3ccccc3)c-2c1C(=O)OC`, which displacement is on record?
Its displacement is -0.6%.

With `CC(C)c1ccc(C2NC(=O)NC3=C2CCc2ccccc23)cc1` (configuration not stated) as the molecule, how does the displacement read?
Its displacement is 52.5% (active).

For `O=C(O)CCCc1nc(-c2ccccc2)no1`, which displacement is on record?
Its displacement is -1.3%.

`CCCOC(=O)c1sc2nc3c(cc2c1N)C(=O)CCC3` was tested. Which displacement did it give?
The displacement was -6%.

Which displacement does the source give for `S=C(Nc1ccc(Cl)cc1)N1CCN(C2CCCCC2)CC1` here?
Its displacement is -3.9%.

How did the displacement turn out when `CCC(C)(C(=O)NC1CCCC1)N(Cc1cccs1)C(=O)c1ccc2c(c1)OCO2` (configuration not stated) was run?
Its displacement is -5.3%.

With `CCOC(=O)c1c(-c2ccccc2)oc2ccc(O)c(CN3CCN(C)CC3)c12` as the molecule, how does the displacement read?
The displacement was -5.2%.

Which displacement does the source give for `CC1=C(C(=O)Nc2ccccc2)C(c2ccccc2[N+](=O)[O-])NC(=O)N1` (configuration not stated) here?
The displacement was -1.5%.

Which displacement does the source give for `O=C(COc1ccccc1)Nc1ccncc1` here?
Its displacement is -2.7%.

Which displacement does the source give for `O=c1[nH]c2cc3c(cc2cc1CN(Cc1cccnc1)C(=S)NCc1ccco1)OCO3` here?
Its displacement is -8.9%.

For `O=C(c1cc(COc2ccc(F)cc2F)on1)N1CCSCC1`, which displacement is on record?
The displacement was -0.5%.

For `Cc1ccc(N2N=C(c3ccc(Br)cc3)CCC2=O)cc1`, which displacement is on record?
Its displacement is -4.4%.

How did the displacement turn out when `CCNc1ccc2noc3c2c1C(=O)c1ccccc1-3` was run?
Its displacement is -8.9%.
